HSF1 inh = HSF1 inhibition; NIH3T3-HGL HSE-luciferase, MG132-induced, luminescence 8 h; active compounds read low; activity change, negative = inhibition, % at 7.5 µM (by protocol); hit rate 0.77% among 300,000; AID 2098;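 active = more than half of replicate wells show activity change below -50%, luminescence cut by over half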;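 note: luciferase reports HSF-1 transcriptional activity via heat shock element; 0% = median of DMSO wells and -100% = zero luminescence signal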
FXN GAA850 act = frataxin GAA850 promoter activation; activation, % at 6 µM; hit rate 0.56% among 360,000; AID 540364; HEK293 lucGAA850 FXN promoter luciferase reporter, 24 h; percent of 10 µM SAHA response;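 active = activation above the average of all compounds screened plus 3 SD, cutoff fixed separately per campaign, cut at about 7.5% in these data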;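 note: 0% = DMSO wells and 100% = 10 µM SAHA wells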
HSF1 activator = increases HSF-1 driven luciferase reporter signal; NIH3T3-HGL HSF-1 luciferase reporter, MG132, 8 h; 100% = twice DMSO control signal; activation, % at 9 µM; hit rate 1.7% among 300,000; AID 504408;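 active = mean replicate activation of at least 50% with a set share of replicates each reaching 50%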;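 note: 0% = median of the neutral control wells and 100% = twice that signal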
AHR act = activators of human aryl hydrocarbon receptor; activation, % at 5 µM; hit rate 2.5% among 320,000; P35869; AHR-responsive luciferase reporter cells, luminescence; in the data active = activation above about 47%;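 note: 0% = vehicle wells and 100% = reference agonist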
* hit, by the source's call. Hits are enriched below; roughly 4.6% of the tested compounds scored in any of these assays.

`CCN(C(=O)CSc1ncccc1C(=O)O)C1CCCCC1` gave HSF1 inh -7.4, FXN GAA850 act 1.0, HSF1 activator -16.3 and AHR act -1.1.
CN1CCN(C(=O)c2ccc(CS(=O)(=O)c3c(Cl)cccc3Cl)o2)CC1 was read as HSF1 inh -2.2, FXN GAA850 act 1.1, HSF1 activator -8.7 and AHR act -0.4.
`COc1cccc(Nc2nc3ccccc3c(=O)[nH]2)c1` gave HSF1 inh 5.9, FXN GAA850 act -1.4, HSF1 activator -6.7 and AHR act 9.6.
Cc1ccc2nc(-c3ccc(NC(=O)COC(=O)c4ccc(Br)o4)cc3)sc2c1 was read as FXN GAA850 act 1.3 and AHR act -9.8.
`O=c1[nH]c(-c2cccnc2)nc2sc(-c3ccccc3)cc12` gave FXN GAA850 act -3.4 and AHR act 75.0*.
For O=C1NN(c2ccccc2)C(=O)C2C1C1C=CC2C12CC2 (configuration not stated) the results were HSF1 inh -6.3, FXN GAA850 act 2.0, HSF1 activator -4.9 and AHR act 0.6.
Screening C=CCNCCOCCSc1ccc(Cl)cc1 returned HSF1 inh 20.8, FXN GAA850 act 1.7, HSF1 activator 51.7* and AHR act 0.6.
For Cc1cc(Cl)cc(C)c1OCC(=O)N1CCN(c2ncccn2)CC1 the results were FXN GAA850 act 1.4 and AHR act 0.3.
Screening O=C(CCn1c(=O)c2sccc2n(CC(=O)NCc2ccco2)c1=O)NCc1ccccc1 returned HSF1 inh -0.7, FXN GAA850 act -1.8, HSF1 activator -3.9 and AHR act 7.0.
`COc1ccc(C(=O)Nn2c(SCC(=O)NC3CCCCC3)nc3ccccc3c2=O)cc1` gave HSF1 inh -64.3*, FXN GAA850 act -8.0, HSF1 activator -73.1 and AHR act 2.1.
`CCN(CC)S(=O)(=O)c1ccc(-c2cn3ccccc3n2)cc1` gave FXN GAA850 act -0.2.
Screening C[C@H](CO)N1C[C@H](C)[C@H](CN(C)S(=O)(=O)c2ccccc2)OCc2ccccc2-c2c(n(C)c3ccccc23)C1=O returned FXN GAA850 act 0.6.
`CCOC(=O)C1=C(O)/C(=C/c2ccc(OCC(=O)O)c(OCC)c2)SC1=Nc1ccc(OC)cc1` gave HSF1 inh 8.5, FXN GAA850 act 3.1, HSF1 activator -5.1 and AHR act -1.6.
For O=C(CSc1ncccn1)Nc1ccccc1 the results were HSF1 inh 4.0, FXN GAA850 act 5.1, HSF1 activator 13.4 and AHR act 8.6.
For Cc1ccc(NC(=O)c2ccc3snnc3c2)cc1 the results were HSF1 inh 45.8, FXN GAA850 act 5.5, HSF1 activator 28.7 and AHR act 62.9*.
Cc1cc(=O)oc2c3c(cc(OCC(=O)N[C@@H](CC(C)C)C(=O)O)c12)OC(C)(C)CC3 was read as HSF1 inh -3.0, FXN GAA850 act 0.8, HSF1 activator -16.9 and AHR act 0.7.
COc1ccc(C(=O)NC(=S)Nc2ccc3[nH]c(=O)[nH]c3c2)cc1Br was read as FXN GAA850 act -2.2.
COc1cc(C)ccc1N(CCCN1C(=O)c2cccc3cccc(c23)C1=O)C(=O)c1cccs1 was read as HSF1 inh -5.2, FXN GAA850 act -0.3, HSF1 activator -1.8 and AHR act 42.5.
O=c1oc2ccc3ccccc3c2cc1-c1nc2ccccc2o1 was read as HSF1 inh 2.7, FXN GAA850 act -0.9, HSF1 activator 3.3 and AHR act 41.3.
CC1CCCN(C(C(=O)Nc2ccc3c(c2)OCO3)c2ccccc2)C1 (configuration not stated) was read as HSF1 inh 6.5, FXN GAA850 act -0.4, HSF1 activator 9.6 and AHR act 47.2*.
Screening O=C(Nc1ccccc1)c1ccc2snnc2c1 returned HSF1 inh 4.3, FXN GAA850 act 1.4, HSF1 activator 6.0 and AHR act 63.0*.
For Cc1cc(Cl)cc(C)c1OCCCCn1ccnc1 the results were HSF1 inh 4.2, FXN GAA850 act -0.3, HSF1 activator 6.3 and AHR act 18.1.
Screening CCOC(=O)Cc1csc(SCC(=O)Nc2cccc(C#N)c2)n1 returned HSF1 inh 0.2, FXN GAA850 act -1.6, HSF1 activator -2.9 and AHR act 1.2.
Screening CCCc1cc(C(=O)Nc2cc(OC)c(Cl)cc2OC)no1 returned HSF1 inh 1.6, FXN GAA850 act -0.1, HSF1 activator 25.4 and AHR act 62.0*.
For O=C(OCC(=O)N1CCOCC1)c1cc(S(=O)(=O)N2CCOCC2)c(Cl)cc1Cl the results were FXN GAA850 act 0.9 and AHR act -1.4.
For CCCC(=O)N1CCN(c2ccc(NC(=O)c3cc4ccccc4o3)cc2Cl)CC1 the results were HSF1 inh -78.8*, FXN GAA850 act -15.4, HSF1 activator -77.8 and AHR act -6.5.
Screening Cc1ccc(S(=O)(=O)Nc2cccc3cccnc23)cc1 returned HSF1 inh 62.5, FXN GAA850 act -16.4, HSF1 activator 81.3* and AHR act 3.4.
For CCCCCCSc1cc(-c2nc3cnccn3c2NCc2ccccc2)ccc1OC the results were HSF1 inh 0.3, FXN GAA850 act 3.4, HSF1 activator -9.0 and AHR act 48.6*.
O=C(CSCc1ccc(Cl)cc1)Nc1ccc(S(=O)(=O)N2CCCCCC2)cc1 was read as HSF1 inh 2.5, FXN GAA850 act 0.5, HSF1 activator 9.8 and AHR act -0.1.
Screening COc1ccccc1C(=O)NCC(=O)N/N=C/c1ccc2c(c1)OCO2 returned HSF1 inh -73.2*, FXN GAA850 act 1.0, HSF1 activator -77.5 and AHR act -3.0.
For COc1ccc(-c2csc(NC(=O)Cc3ccccc3F)n2)c(OC)c1 the results were HSF1 inh 18.8, FXN GAA850 act 0.8, HSF1 activator 30.0 and AHR act -5.5.
O=S(=O)(Nc1ccc2c(c1)nc1n2CCN(Cc2ccccc2)C1)c1ccc(Cl)cc1 was read as HSF1 inh 34.7, FXN GAA850 act 0.3, HSF1 activator 66.8* and AHR act -0.4.
Screening CCCCCCCCN1[C@@H](CC(=O)O)c2cc(F)ccc2S1(=O)=O returned HSF1 inh 23.0, FXN GAA850 act 2.4, HSF1 activator 44.0 and AHR act 0.6.
`Cc1ccc(-n2nc(C)c3c2OC(N)=C(C#N)C3c2cccs2)cc1` (configuration not stated) gave HSF1 inh 0.8, FXN GAA850 act -3.3, HSF1 activator 25.1 and AHR act 68.0*.
For O=C(/C=C/Nc1ccc(F)cc1)c1cccs1 the results were HSF1 inh 32.4, FXN GAA850 act 4.2, HSF1 activator 64.9* and AHR act 23.3.
Screening CCOc1cc(/C=N/NC(=O)c2ccc3c(c2)OCCO3)cc(Br)c1O returned HSF1 inh -73.0*, FXN GAA850 act 1.1, HSF1 activator -73.8 and AHR act 3.2.
For CCc1ccc2[nH]c(C(=O)Nc3ccc4c(c3)OCO4)cc2c1 the results were HSF1 inh 20.6, FXN GAA850 act 2.4, HSF1 activator 44.8 and AHR act 72.2*.
